HEK293 tox – qHTS of GLP-1 Receptor Inverse Agonists: Cytotox Screen; HEK293 cAMP-luciferase reporter cells, luminescence, 24 h; Potency, µM (titrated, usually from 38.3 µM), without a hit: top-dose activity change, negative = inhibition, most hits filed as inhibitors; 0.13% of 410,000 active; AID 624418, 2012;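 further: loss of luciferase light is scored as toxicity; potency means the concentration at half of the fitted maximal effect; on the % scale 0 is the no-effect control and ±100 the full control effect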
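MLSMR compounds, 24 hr on cells at 37 deg C/5% CO2; luminescence after luciferase reagent (12 min RT). Inhibition counted as the undesired cytotoxic outcome.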
ClpP mod – qHTS Assay for Activators of ClpP; ATP-dependent Clp protease proteolytic subunit (Bacillus subtilis (strain 168)), P80244; purified B. subtilis ClpP, FRET peptide cleavage, 20 min; Potency, µM (titrated, usually from 57.5 µM), for inactives: top-dose activity change, negative = active; 1.9% of 340,000 active; AID 651965, 2013; active means well fitted falling curve with a large enough effect; inconclusive means small, poorly fitted or top-dose-only effect; inactive means no such curve, though single readings can be large or run the other way; further: potency means the concentration at half of the fitted maximal effect; the source files actives as falling curves though it sought activators and does not explain the sign; nearly all actives have a fitted effect of over 65% in size
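Purified B. subtilis ClpP, 10 microg/mL final in Tris/HCl pH8 with KCl, BSA, glycerol and Tween-20, cleaved an Abz/nitrotyrosine-quenched decapeptide. Fluorescence (ex 320, em 430) was read at 0 and 20 min at room temperature. Delta was normalized to 5.8 microM ADEP and DMSO/no-enzyme controls.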
DRD3 antagonist – qHTS of D3 Dopamine Receptor Antagonist: qHTS; D(3) dopamine receptor (Homo sapiens), P35462; D3R cells, DiscoveRx beta-arrestin luminescence, antagonist mode; active compounds read low; max response, negative = inhibition, %; AID 652054, 2013; 2.5% of 360,000 active; in the data active means max response below about -50%; inconclusive means no clear call, values can overlap the other calls; further: on the % scale 0 is the no-effect control and ±100 the full control effect
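Cells expressing the human receptor were seeded at 1500 cells/well, incubated overnight at 37 degrees C in 5% CO2, then exposed to library compounds with dopamine controls for 90 minutes at 37 degrees C before luminescent detection.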
GLP1R ag – qHTS of GLP-1 Receptor Agonists; HEK293 GLP-1R CRE-luciferase, luminescence, 4-6 h; cells express a hypersensitive GLP-1R form; Potency, µM (doses to about 45.6 µM), for inactives: at the top dose activation, most hits filed as activators; 0.007% of 380,000 active; AID 624172, 2012; further: potency means the concentration at half of the fitted maximal effect; % of control where 0% means no effect
D3 ag – qHTS of D3 Dopamine Receptor Agonist: qHTS | D(3) dopamine receptor (Homo sapiens), P35462 | D3R DiscoveRx beta-arrestin cells, luminescence, 90 min | max activation, % | 0.58% of 410,000 active | AID 652048, 2013; in the data active means max activation above about 30%; further: 0% is about no effect
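Agonist mode: compounds and dopamine controls were applied to plated cells for 90 min at 37 degrees C after an overnight attachment at 1500 cells/well. Luminescent read-out followed 30 - 60 minutes at room temperature with DiscoveRx detection reagent.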
GLP-1R inv ag – qHTS of GLP-1 Receptor Inverse Agonists (Inhibition Mode); Glucagon-like peptide 1 receptor (Homo sapiens), P43220; HEK293 GLP-1R CRE-luciferase, luminescence, 24 h; GLP-1R form is constitutively active; Potency, µM (series often up to 38.3 µM), without a hit: at the top dose activity change, negative = inhibition, actives largely listed as inhibitors; 1.6% of 410,000 active; further: potency means the concentration at half of the fitted maximal effect; on the % scale 0 is the no-effect control and ±100 the full control effect; nearly all actives have a fitted effect of over 55% in size
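Constitutively active GLP-1R drives a cAMP-responsive luciferase in stably transfected HEK293 cells; test compounds are added after overnight (12 h) attachment and left 24 hr, and signal loss in luminescence marks inhibition.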
An asterisk follows results filed as active; ? = inconclusive; · = not tested or not shown. Rows were chosen to be rich in hits. Some 5.7% of all compounds tested hit in one or more screens of this group. Unless noted, the call rests on the fitted dose curve; in most records, active means well fitted curve in the direction sought with a large enough effect; inconclusive means small, poorly fitted or top-dose-only effect, or another doubt; inactive means no such curve, though single readings can be large; an effect the other way counts as inactive or inconclusive.

SMILES	HEK293 tox	ClpP mod	DRD3 antagonist	GLP1R ag	D3 ag	GLP-1R inv ag
CC1CCN(CC(=O)Nc2ccc(S(=O)(=O)N3CCCC(C)C3)cc2)CC1 (stereo not given)	-15.3%	0.4%	-7.1	8.6%	-18.4	-18.1%
COc1cccc(C(=O)N2CCc3c([nH]c4ccccc34)C2c2ccc(SC)cc2)c1 (stereo not given)	-13.2%	-1.7%	·	·	-16.4	7.94µM*
COC(=O)C1=CN(c2ccccc2OC)C(N)=C(C#N)C1c1cccc([N+](=O)[O-])c1 (stereo not given)	-18.8%	-11.6%	-7.7	·	-7.1	?
CCOC(=O)c1ccccc1NC(=O)c1nn(-c2ccc(C)cc2)c(=O)n(C)c1=O	-0.2%	-1.4%	·	·	-16.4	1.4%
CCCCn1c(=O)c2oc3ccccc3c2n(CC(=O)Nc2cccc(Cl)c2C)c1=O	1.9%	-3.4%	·	·	1.7	6.0%
O=C1/C(=C/N(C(=O)c2ccco2)c2ccc(Cl)cc2)Sc2ccccc21	0.3%	10µM*	?	-19.1%	-8.2	?
CCCOc1ccc(C(=O)NCC(c2cccs2)N(C)C)cc1OC (stereo not given)	8.5%	-15.0%	?	1.1%	-29.2	?
COc1ccc(N2CCN(C(=O)Cn3c(-c4cccs4)cc4ccccc43)CC2)cc1	-3.0%	31.6µM*	·	·	11.0	-6.3%
COc1cccc(N=Nc2c(N)[nH]n3c(=O)cc(-c4ccccc4)nc23)c1	-15.3%	15.5%	-16.7	-9.9%	-0.5	4.7%
COc1cc(OC)nc(C(NC(=O)C2CCN(Cc3c[nH]c4ccccc34)CC2)c2ccc(Cl)cc2)n1 (stereo not given)	?	-2.3%	-27.4	8.0%	-18.1	?
CC1CCc2nc3ncn(Cc4ccccc4F)c(=O)c3cc2C1 (stereo not given)	2.9%	-3.0%	·	·	6.0	-0.3%
FC(F)c1nc2nc(Cl)c(Cl)nc2[nH]1	-9.5%	-27.1%	12.4	10.3%	1.6	14.1µM*
COc1cc(OC)c(OC)cc1CN1CCCC(C(=O)c2sccc2C)C1 (stereo not given)	-15.6%	·	-93.0*	18.8%	-38.0	?
O=C(Nc1nnc(C2CC2)s1)c1ccc(Cl)c(S(=O)(=O)N2CCc3ccccc3C2)c1	-4.8%	0.8%	0.0	4.8%	41.2*	?
COC(=O)c1cc2sccc2n1CC(=O)Nc1cc(Cl)ccc1OC	-3.8%	-10.9%	·	·	5.5	?
CC(C(=O)N1CCc2ccccc21)N1CCN(S(=O)(=O)c2ccc3c(c2)OCCCO3)CC1 (stereo not given)	1.6%	0.2%	-9.7	12.7%	-8.9	?
Cc1ccc(Cl)cc1N1CCN(C(=O)COc2ccc3c(c2)CCC3)CC1	2.7%	·	20.0	20.1%	9.6	10µM*
CCCN1C(=O)c2ccccc2NC1c1ccc(Cl)c(Cl)c1 (stereo not given)	-12.3%	4.0%	-1.3	2.8%	-1.4	11.2µM*
CNS(=O)(=O)c1cccc(C(=O)NCC(c2cccs2)N(C)C)c1 (stereo not given)	3.4%	-3.4%	-72.0*	-10.9%	-6.8	-7.1%
COc1c(Cl)cc(Cl)cc1C(=O)Nc1cccc(-c2nc3ccccc3o2)c1C	1.8%	-9.0%	·	·	-3.9	6.8%
CC(=O)Nc1ccc(C(=O)OCC(=O)NCc2ccccc2)cc1	-18.2%	·	8.6	2.0%	-4.5	-18.2%
CC(C)[C@H](NS(=O)(=O)c1ccccc1)C(=O)OCc1cc([N+](=O)[O-])cc2c1OCOC2	-10.2%	-5.7%	13.7	-2.7%	-1.1	?
O=C(CSc1nnc(NC(=O)c2ccccc2)s1)NCc1ccco1	0.6%	0.1%	-5.5	-1.7%	5.4	-13.5%
CCCOc1ccc(N2C(=O)CC(N(CCc3ccc(OC)c(OC)c3)C(=S)Nc3ccccc3)C2=O)cc1 (stereo not given)	-21.0%	0.8%	-6.4	-4.4%	5.5	5.62µM*
Cc1oc(-c2ccccc2Cl)nc1Cn1c(SCc2cccc(F)c2)nc2cccnc21	-5.8%	4.6%	·	·	43.8*	?
SMILES	HEK293 tox	ClpP mod	DRD3 antagonist	GLP1R ag	D3 ag	GLP-1R inv ag
O=Cc1ccc(O)cc1O	0.4%	-1.3%	-25.0	-2.3%	18.2	2.2%
NC(=O)[C@H]1O[C@@H](O)[C@H](O)[C@@H](O)[C@@H]1O	·	·	·	11.3%	-5.9	·
CN1CCN(c2ncnc3c2c(-c2ccccc2)cn3-c2ccc(F)cc2)CC1	?	·	-63.3*	20.8%	-20.4	?
CCn1c(=O)c([N+](=O)[O-])c(Cl)c2ccccc21	?	-0.3%	-114.9*	-0.9%	-22.7	?
O=C(Cn1c(=O)c2cccn2c2ccc(F)cc21)N1CCN(c2ccccc2)CC1	6.3%	-9.8%	·	·	-7.7	0.3%
COc1ccccc1NS(=O)(=O)c1cccc(C(=O)NCC(c2cccs2)N(C)C)c1 (stereo not given)	12.5%	1.2%	-85.3*	-6.3%	-18.0	-17.5%
COC(=O)Cn1c(CCS(=O)(=O)c2ccc(C)cc2)nc2ccccc21	2.1%	-3.7%	-101.0*	-0.2%	-0.2	-9.7%
CCOC(=O)c1cnc(SCc2cccc(C)c2)nc1N	-13.2%	-1.9%	3.2	?	-3.0	10µM*
O=C(Nc1ccccc1)c1ccc(CN2CCc3ccccc3C2)cc1	-14.7%	·	?	20.8%	-4.5	?
CCN1C(=O)[C@H]2[C@@H](c3ccc(C(F)(F)F)cc3)N[C@]3(CCCN(CC4CCCCC4)C3=O)[C@H]2C1=O	0.9%	-1.0%	-12.9	5.1%	-10.3	?
COc1ccc(CCNC(=O)CSc2cn(CCNC(=O)c3cccc(C(F)(F)F)c3)c3ccccc23)cc1OC	-14.1%	0.4%	·	-2.8%	7.9	?
CC(C)(C)n1ncc2c(=O)n(Cc3c(F)cccc3Cl)cnc21	-4.2%	0.9%	11.6	12.5%	6.6	2.51µM*
Clc1ccc(C(c2cccs2)N2CCNCC2)cc1 (stereo not given)	-12.5%	0.4%	-23.8	12.9%	-8.8	4.47µM*

Compound activity (PubChem BioAssay)
